Screen size: about 1,300 compounds; about 380 (29%) were called active. Roughly 37% stayed inconclusive and do not appear here. Calls follow the shape of the dose curve; as a rule, active = well fitted inhibition curve with a large enough effect; inconclusive = small, poorly fitted or top-dose-only effect; inactive = flat fitted curve, though single readings scatter. This is one part of the list. Entries that show only a call come without a potency.
Potency is read from the fitted curve at half-maximal effect.

For this experiment, the target named is Thyrotropin receptor (Homo sapiens) (UniProt P16473). The experiment in a line: qHTS for antagonists of the Thyroid Stimulation Hormone Receptor: Hit Validation in Primary Screen. Also: nearly all actives have a fitted effect of over 80% in size. The settings on record: TSHR-expressing cells, cAMP antagonist mode; series mostly up to 58 µM. The procedure, abridged: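 TSHR-expressing cells were pretreated with compound, then stimulated with TSH at EC80 (4nM final) for 2 hours at 37 deg C. Cellular cAMP measured by competitive HTRF (anti-cAMP cryptate, cAMP-d2) after 30 min at room temperature.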
Chain of Thyrotropin receptor (Homo sapiens) (P16473 whole entry, looked up): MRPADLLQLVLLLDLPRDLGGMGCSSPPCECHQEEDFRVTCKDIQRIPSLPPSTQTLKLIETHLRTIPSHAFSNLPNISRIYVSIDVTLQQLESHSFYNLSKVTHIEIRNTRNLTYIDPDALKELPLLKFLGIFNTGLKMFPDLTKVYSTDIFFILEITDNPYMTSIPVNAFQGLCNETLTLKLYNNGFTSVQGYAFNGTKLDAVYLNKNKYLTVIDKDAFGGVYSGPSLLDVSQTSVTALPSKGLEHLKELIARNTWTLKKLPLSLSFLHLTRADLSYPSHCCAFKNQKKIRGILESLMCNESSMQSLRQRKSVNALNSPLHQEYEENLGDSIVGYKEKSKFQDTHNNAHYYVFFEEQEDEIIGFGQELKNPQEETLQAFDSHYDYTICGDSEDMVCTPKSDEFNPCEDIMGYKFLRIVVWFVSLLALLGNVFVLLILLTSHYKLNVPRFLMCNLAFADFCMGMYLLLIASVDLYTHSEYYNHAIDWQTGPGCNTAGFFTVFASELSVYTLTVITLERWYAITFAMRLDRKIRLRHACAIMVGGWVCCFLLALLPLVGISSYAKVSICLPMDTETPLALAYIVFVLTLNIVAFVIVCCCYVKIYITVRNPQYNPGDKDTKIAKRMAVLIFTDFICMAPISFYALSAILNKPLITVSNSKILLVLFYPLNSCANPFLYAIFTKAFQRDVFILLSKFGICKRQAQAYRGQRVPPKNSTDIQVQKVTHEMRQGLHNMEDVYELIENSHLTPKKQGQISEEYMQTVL
As to `CN(Cc1ccccc1)S(=O)(=O)c1ccc(OCC(=O)NCc2ccccn2)cc1`, the Potency entry was “inactive”.
As to `CC1=CC(=O)C(C(C)C)=C/C1=N/OS(=O)(=O)c1ccccc1`, the Potency was 8.49 µM (active).
As to `CCCNc1c(NS(=O)(=O)c2ccc(Br)cc2)c(=O)oc2ccccc12`, the Potency result is “inactive”.
With `Cc1[nH]n(-c2ccccc2)c(=O)c1N=Nc1c(O)cc(S(=O)(=O)N(C)C)c2ccccc12` the figure was 8.49 µM (active).
For the compound `CCN(C(=O)c1cc2c(=O)n3ccccc3nc2n1C)C1CCCCC1`, the Potency result is “inactive”.
With `CCn1c(=S)sc2c(=O)n(CC(=O)Nc3ccccc3OC)c(C)nc21` the entry was “inactive”; with `Cn1c(=O)c([N+](=O)[O-])c(Cl)c2ccccc21`, 30.1 µM (active).
With `O=C(NCc1ccc(F)cc1)c1ccncc1` the entry was “inactive”; with `O=C1S/C(=C\c2ccc(O)c([N+](=O)[O-])c2)C(=O)N1c1ccccc1Cl`, 9.53 µM (active).
Take `O=C(NCc1cccnc1)c1nc(-c2ccccc2)n(-c2ccccc2)n1`: the Potency entry is “inactive”.
With `COc1ccccc1CNC(=O)CSc1nc(N)c(C#N)c(-c2cccs2)c1C#N` the figure was 37.9 µM (active); with `COc1ccc(NC(=O)Cn2nnc(C(=O)NCc3cccs3)c2N)c(OC)c1`, “inactive”; with `COc1ccc2nc(NC(=O)c3ccccc3[N+](=O)[O-])sc2c1`, “inactive”.
On to `Cn1cc(Cl)c(C(=O)N/N=C/c2ccc3c4c(cccc24)CC3)n1`, for which the Potency result is “inactive”.
Take `Cc1sc2ncn(CC(=O)NCCCC(=O)NCc3ccc(F)cc3)c(=O)c2c1C`: the Potency entry is “inactive”.
As for `Oc1c(Cl)cc(Cl)c(Cl)c1Cc1c(O)c(Cl)cc(Cl)c1Cl`, the figure is 2.13 µM (active).
As to `COc1ccc2[nH]c3c(NCCC4=CCCCC4)ncnc3c2c1`, the Potency was 4.78 µM (active).
As for `O=C(NC1CCCCC1)c1cc(-c2ccccc2O)on1`, the entry is “inactive”; as for `COc1ccc(-c2nnc(NC(=O)c3ccc4c(c3)OCCO4)o2)cc1`, “inactive”; as for `Cc1nnc(SCC(=O)Nc2nonc2C)s1`, “inactive”.
Consider `CCOC(=O)N1CCN(C(=O)CCc2ccccc2)CC1`, for which the Potency entry was “inactive”.
Turning to `CCOc1ccc(CNC(=O)CCCn2nc(CC)n3c(cc4occc43)c2=O)cc1`, the Potency result was “inactive”.
With `Cc1ccc(Cl)cc1NC(=O)c1cc2ccccc2cc1O`, the Potency was 3.79 µM (active).
As for `COc1cc(NC(=O)Cn2nc(C(F)(F)F)c(Br)c2C)cc([N+](=O)[O-])c1`, the figure is 26.9 µM (active); as for `Cc1cccc(C)c1NC(=O)N1CCC(C(=O)c2ccc(F)cc2)CC1`, “inactive”.
With `Cc1cccc(NC(=O)CCN2CCN(C)CC2)c1` the entry was “inactive”; with `O=C(Nc1cccc(Cl)c1)c1cc(N=Nc2ccc([N+](=O)[O-])cc2Cl)ccc1O`, 0.478 µM (active).
With `O=C(Nc1ccc2oc(-c3ccccc3F)nc2c1)c1ccc2c(c1)OCCO2` the figure was 30.1 µM (active).
